According to PubChem BioAssay AID2101 (National Center for Advancing Translational Sciences (NCATS), 2009):
Out of some 330,000 compounds screened, about 300 (0.091%) were called active. Roughly 4% stayed inconclusive and do not appear here. The entries come from a sample that favours actives as a whole. Where a call stands in place of a potency, no number is given. Values without a mark were called inactive. Calls come from the whole dose curve; as a rule, active = well fitted inhibition curve with a large enough effect; inconclusive = small, poorly fitted or top-dose-only effect, or effect the other way, or another doubt; inactive = no such curve, though single readings can be large or run the other way.

The compounds below were run against Lysosomal acid glucosylceramidase (Homo sapiens) (UniProt P04062) (assay: qHTS Assay for Inhibitors and Activators of N370S glucocerebrosidase as a Potential Chaperone Treatment of Gaucher Disease). Conditions: N370S GC spleen homogenate, 4MU-glucoside fluorescence; series mostly up to 59.4 µM.
Source text: NIH Chemical Genomics Center [NCGC]
NIH Molecular Libraries Probe Production Centers Network [MLPCN]
Assay Submitter (PI): Wei Zheng
Glucocerebrosidase (GC) catalyzes the hydrolysis of beta-glucocerebroside to glucose and ceramide in lysosomes. Mutations in the glucocerebrosidase gene result in Gaucher disease, an autosomal recessive lysosomal storage disorder. Many of the mutations encountered in patients with Gaucher disease are missense alterations that may cause misfolding, decreased stability and/or mistrafficking of this lysosomal protein. […] These inhibitors include iminosugar analogs and three non-iminosugar inhibitors identified from a previous HTS of 62,000 compounds with the wild type recombinant enzyme. However, the enhancement of enzyme activity by the chaperone action of an enzyme inhibitor must be balanced against the direct inhibition of the enzyme. An enzyme activator could also function as a chaperone by binding to the enzyme and helping to correct its misfolding and mistrafficking. While activators for GC have not yet been identified, they may have better therapeutic potential than inhibitors. Therefore the discovery and development of chemical activators may provide a new strategy for the chaperone therapy.
We have optimized a new assay using N370S mutant GC derived from the spleen of a Gaucher patient. […] In addition, the MLPCN compound library has expanded, which increases the chance of finding new and better probes.
NCGC Assay Protocol Summary:
This is a fluorogenic enzyme assay with 4-methylumbelliferyl-beta-D-glucopyranoside as the substrate and N370S glucocerebrosidase from human spleen homogenate as the enzyme preparation. Upon the hydrolysis of this fluorogenic substrate, the resulting product, […] which can be detected by a standard fluorescence plate reader. Data were normalized to the controls for basal activity (without enzyme) and 100% activity (with enzyme). The AC50 values were determined from concentration-response data modeled with the standard Hill equation.
Assay buffer: 50 mM citric acid (titrated with potassium phosphate to pH 5.0), 100 mM potassium chloride, 10 mM sodium chloride, 1 mM magnesium chloride, 0.01% Tween-20.
1536-well assay protocol:
(1) Add 2 ul/well of spleen homogenate (27 ug final)
(2) Add 23 nL compounds in DMSO solution. The final titration was 0.5 nM to 58 uM.
(3) Add 2 ul of substrate (1 mM final)
(4) Incubate at 37C for 40 min.
(5) Add 2 ul stop solution (1M NaOH and 1M Glycine mixture, pH 10)
(6) Detect the assay plate in a ViewLux plate reader (PerkinElmer) with Ex=365 nm and Em=440nm.
Keywords: Glucocerebrosidase, beta-glucosidase, Gaucher Disease, pharmacological chaperone, chaperone therapy, high throughput screening, glucocerebrosidase inhibitor, MLSMR, MLSCN, NIH Roadmap, qHTS and NCGC
Potency is the fitted concentration of half-maximal effect.

Structure (SMILES) | activity change, negative = inhibition | Potency
CCCC[C@@H]1C[C@H]1C(NC(=O)c1ccco1)c1ccc(C(=O)OC)cc1 (stereo partly specified) | inactive | 
O=C(CN1CCN(C2CCS(=O)(=O)C2)CC1)N1N=C(c2ccc(Cl)cc2)CC1c1ccco1 (stereo unspecified) | inactive | 
CNC(=O)[C@]1(C(F)(F)F)C[C@H](CCc2ccccc2)CCCO1 | inactive | 
CN1CCN(S(=O)(=O)c2ccc(N3CCN(c4ccccc4O)CC3)c([N+](=O)[O-])c2)CC1 | inactive | 
COc1cccc(NC(=O)CN(C)C(=O)/C=C/c2cn(-c3ccccc3)nc2-c2cccs2)c1 | inactive | 
Cc1ccc(NC(=O)Cn2c(C)csc2=O)cc1 | inactive | 
Cc1cc(C)n2nc(C(=O)Nc3cccc(S(=O)(=O)N4CCOCC4)c3)nc2n1 | inactive | 
O=C(CSc1nnc(CN2CCCC2)n1-c1ccc(F)cc1)c1ccc2c(c1)OCO2 | inactive | 
CO[C@@]12[C@@H](COC(N)=O)C3=C(C(=O)C(C)=C(N)C3=O)N1C[C@@H]1N[C@@H]12 | inactive | 
Cc1[nH]c(C)c(S(=O)(=O)N2CCN(c3cccc(C(F)(F)F)c3)CC2)c1C(=O)N1CCCC1 | inactive | 
CCCCn1c(N)c(N(CCC(C)C)C(=O)COC(=O)c2ccc(CC)cc2)c(=O)[nH]c1=O | inactive | 
O=C(CN1CCCCC1)NC(=O)Nc1ccccc1F | inactive | 
CC(OC(=O)Cc1ccc(F)cc1)C(=O)N1CCc2ccccc21 (stereo unspecified) | inactive | 
COc1ccc(C2/C=C\CN(C(=O)c3ccc(C)cc3)C(Cc3ccccc3)C(=O)N2Cc2ccc(F)cc2)cc1 (stereo unspecified) | inactive | 
COC(=O)C1(Cc2ccccc2)C=C2C(=C(C)C(=O)C2C)CN1 (stereo unspecified) | inactive | 
Cc1ccc(C(=O)NCCN2CCOCC2)cc1C | inactive | 
CC(=O)N1CCOc2ccc(S(=O)(=O)N3CCN(c4cccc(C(F)(F)F)c4)CC3)cc21 | inactive | 
COc1cccc([C@@H]2Oc3ccc(Br)cc3C(=O)[C@H]2OC(=O)NCc2ccc3c(c2)OCO3)c1 | inactive | 
CCc1cccc(NC(=O)COC(=O)c2cc(=O)c3ccccc3o2)c1 | inactive | 
Cn1nc(C(=O)OCC(=O)N(Cc2ccccc2)C(C)(C)C)c2ccccc2c1=O | inactive | 
COc1ccc(-c2nc(-c3ccccc3)oc2Nc2ccc3ccccc3c2)cc1 | inactive | 
CCC1=Nc2cc(C(=O)NCCCN3CCOCC3)ccc2Sc2ccc(Br)cc21 | inactive | 
Cc1cccc(N2CCN(S(=O)(=O)c3ccc(-c4cc(C)no4)s3)CC2C)c1 (stereo unspecified) | inactive | 
Cn1c2cc(B(O)O)sc2c2cnn(Cc3ccccc3F)c(=O)c21 | inactive | 

Structure (SMILES) | activity change, negative = inhibition | Potency
CC(C)C(NS(=O)(=O)c1ccc(-c2ccc(Br)cc2)cc1)C(=O)O (stereo unspecified) | inactive | 
CCOc1ccc(N(CC(=O)Nc2ccccc2F)S(=O)(=O)c2c(C)[nH]c(=O)[nH]c2=O)cc1 |  | 3.16 µM (active)
CCc1nnc(NC(=O)C2CCN(C(=O)c3ccccc3C)CC2)s1 | inactive | 
CCC(=O)c1ccc(OCC(=O)N(CC)CC2COc3ccccc3O2)cc1 (stereo unspecified) | inactive | 
Cn1c(N)c(C(=O)COC(=O)c2cc(C(F)(F)F)nc3c(C(F)(F)F)cccc23)c(=O)n(C)c1=O | inactive | 
Cc1cccc(CNc2ccnc(-c3cccnc3)n2)c1 | inactive | 
CC1(C)OC2CC3C4CCC5=CC(=O)CCC5(C)C4(F)C(O)CC3(C)[C@]2(C(=O)CCl)O1 (stereo partly specified) | inactive | 
O=NO | inactive | 
Cc1cc(N)n2nc(-c3ccc(C(C)(C)C)cc3)cc2n1 |  | 10 µM (active)
C=CCOC(=O)C(=C)C | inactive | 
CC(C)(O/N=C(\C(=O)N[C@@H]1C(=O)N2C(C(=O)[O-])=C(C[n+]3ccccc3)CS[C@@H]12)c1csc(N)n1)C(=O)O | inactive | 
CCCn1c(-c2ccc(F)cc2)nc2c(NCC3CCCN3CC)nc(C)nc21 (stereo unspecified) | inactive | 
CCN(CC)CCCCn1c(-c2ccccc2)nc2c(N3CCOCC3)nc(C)nc21 | inactive | 
CC(C)C[C@H](NC(=O)[C@H](O)[C@H](N)Cc1ccccc1)C(=O)O | inactive | 
COc1cc(C(c2c(NC(=O)c3ccco3)sc(C)c2C)N2CCOCC2)cc(OC)c1OC (stereo unspecified) | inactive | 
C#CCOCCOCCOCCNc1nc(N2CCN(C(=O)CCCCCCCCCCNC(=O)[C@H](CCCCN)n3cc(C)nn3)CC2)nc(N2CCN(C(=O)CCCCCCCCCCNC(=O)[C@H](CO)n3cc(CCCSC)nn3)CC2)n1 |  | 15.8 µM (active)
C=C1CCN(C(CC(C)C)C(=O)NCc2cc(OC)c(OC)c(OC)c2)S(=O)(=O)c2ccccc21 (stereo unspecified) | inactive | 
COc1ccc(C2CC(O)(c3ccccc3)Oc3cc(C)cc(C)c32)cc1 (stereo unspecified) | inactive | 
Cc1ccc(/C(=C/CN2CCCC2)c2ccccn2)cc1 | inactive | 
Oc1ccc(-c2c(-c3ccccc3)nn3c(C(F)(F)F)cc(C(F)(F)F)nc23)cc1 | inactive | 
CC1Cc2ccccc2N1S(=O)(=O)c1cccc(C(=O)NCC(c2ccco2)N2CCCC2)c1 (stereo unspecified) | inactive | 
COc1ccc(CCNC(=O)COC(=O)Cc2cccc(F)c2)cc1 | inactive | 
Cc1cccc(N2CCN(C(=O)c3cccc(S(=O)(=O)N4CCc5ccccc5C4)c3)CC2C)c1 (stereo unspecified) | inactive | 
C=CC(=C)CCC=C(C)C | inactive | 

Structure (SMILES) | activity change, negative = inhibition | Potency
BrC1C(Br)C(Br)C(Br)C(Br)C1Br (stereo unspecified) | inactive | 
Cc1ccc(C)c(NC(=O)C(c2ccccc2)N2CCN(CC(=O)NC3CC3)CC2)c1 (stereo unspecified) | inactive | 
O=C(COC(=O)c1ccccc1Cl)NC1CCCCCCC1 | inactive | 
Cc1cc(N(C)C)nc(Cl)n1 | inactive | 
CN(CC(=O)NC(=O)Nc1ccccc1F)Cc1ccccc1 | inactive | 
COC(=O)C(CC(C)C)NS(=O)(=O)c1cc(Br)ccc1Br (stereo unspecified) | inactive | 
O=C(CSc1nnc(COc2ccc(Cl)cc2)n1Cc1ccco1)N1CCNC1=O | inactive | 
CC1(C(=O)OCC(=O)Nc2ncc(Cl)cc2Cl)CC1(Cl)Cl (stereo unspecified) | inactive | 
Cc1cc2nc3c(=O)[nH]c(=O)nc-3n(C[C@H](O)[C@H](O)[C@H](O)CO)c2cc1C | inactive | 
COc1ccc(-c2nc3c(c4c2C[C@H](c2ccccc2)OC4)CN(S(=O)(=O)c2c(C)noc2C)CC3)c(C)c1 | -9.78% [at 12.8 µM] | 
C=C(C)C(=O)c1ccc(F)cc1 | inactive | 
CN(C)CCCNC(=S)NCc1ccc(Cl)cc1 | inactive | 
CC(C)[C@@H](CC(=O)N[C@@H]1CCNC[C@H]1C(=O)N[C@H](CC(=O)N[C@@H](CCC(=O)O)CC(=O)O)Cc1ccccc1)NC(=O)C[C@H](CO)NC(=O)[C@@H]1CNCC[C@H]1N | inactive | 
Fc1ccc(Cl)cc1-c1nc(Nc2ccncc2)c2nccnc2n1 | inactive | 
COc1ccccc1C(=O)Nc1ccc(C)c(S(=O)(=O)N2CCCCC2)c1 | inactive | 
COc1ccccc1-c1nc(NCCNC(C)=O)c2ccccc2n1 | inactive | 
CC(=O)N1[C@H](C)C=C[C@]1(Cc1ccccc1)C(=O)NCc1ccccn1 | inactive | 
Cc1cc(C)cc(NC(=O)C(c2ccccc2)N2CCN(CC(=O)N3CCCC3)CC2)c1 (stereo unspecified) | inactive | 
Cc1csc(NC(=O)C2CCN(S(=O)(=O)c3ccccc3)CC2)n1 | inactive | 
CNC(=O)C1CC(=O)N(c2ccc(OCC(=O)Nc3ccccc3C)cc2)C1 (stereo unspecified) | inactive | 
O=C(NCc1ccccn1)[C@]1(C(F)(F)F)C[C@H](CCc2ccccc2)CCCO1 | inactive | 
CCCCC(CC)CN (stereo unspecified) | inactive | 
Cc1ccc(-n2nc(C)c(C(=O)O)c2-n2cccc2)cc1 | inactive | 
C1CCC2OC2C1 (stereo unspecified) | inactive | 

Structure (SMILES) | activity change, negative = inhibition | Potency
COC(=O)N1C(/C=C/C=C/c2ccc(OC)cc2)=Cc2ccccc2C1CC(C)=O (stereo unspecified) | -10.4% [at 12.8 µM] | 
Cc1ccc(C(CC(=O)O)NC(=O)c2ccc(S(=O)(=O)N3CCCC3)cc2)cc1 (stereo unspecified) | inactive | 
O=C(CCNS(=O)(=O)c1ccccc1)NCCCc1ccccc1 | inactive | 
CCOCCOC(=O)C(C)Oc1ccc(Oc2ncc(C(F)(F)F)cc2Cl)cc1 (stereo unspecified) | inactive | 
C[C@@H]1O[C@@H](O[C@@H]2[C@@H](O)[C@H](OCCc3ccc(O)c(O)c3)O[C@H](CO[C@@H]3O[C@H](CO)[C@@H](O)[C@H](O)[C@H]3O)[C@H]2OC(=O)/C=C/c2ccc(O)c(O)c2)[C@H](O)[C@H](O)[C@H]1O | inactive | 
Oc1ccc(N=Cc2c(O)ccc3ccccc23)cc1 |  | 12.6 µM (active)
CCOC(=O)Cn1c(=O)sc2cccc(Cl)c21 | inactive | 
C=CCC(C)(O)c1ccco1 (stereo unspecified) | inactive | 
Cc1nc(-c2ccc(F)cc2)c(CC(=O)N(C)CC(=O)Nc2c(C)cccc2C)s1 | inactive | 
CN1CCN(c2ccc(NC(=O)c3cc(Cl)c4c(c3)OCCO4)cc2)CC1 | inactive | 
CC(C)=CCC[C@]1(C)[C@@H](CC=C(C)C)C[C@@]2(CC=C(C)C)C(=O)[C@]1(C(=O)C(C)C)C(=O)C(CC=C(C)C)=C2O | inactive | 
CC(Nc1oc(-c2ccccc2)nc1-c1ccccc1)c1ccccc1 (stereo unspecified) | inactive | 
COc1ccc(C2/C=C\CN(Cc3ccco3)C(C)C(=O)N2Cc2ccc(F)cc2)cc1 (stereo unspecified) | inactive | 
COC(=O)[C@@]1(C)C=C[C@@H](Cc2ccccc2)N1C(C)=O | inactive | 
CCCCNc1nc(C)nc2c1nc(-c1ccccc1)n2CCCCN(CC)CC | inactive | 
CCCN1CCC(=O)N(C(CSc2ccc(C)cc2)Cc2ccccc2)CC1 (stereo unspecified) | inactive | 
COc1ccccc1CNS(=O)(=O)c1cc(C(=O)NCc2ccccn2)c(Cl)cc1Cl | inactive | 
COc1ccc2c(c1)O[C@@H](c1ccc3c(c1)OCO3)[C@H](OC(=O)NCCc1ccc(OC)c(OC)c1)C2=O | inactive | 
O=S(O)S(=O)(=O)O | inactive | 
CCC(=O)OCCNc1nc(-c2ccccc2)nc2ccccc12 |  | 2 µM (active)
O=C(CN1CCCCC1)Nc1ccccc1C(=O)NC1CC1 | inactive | 
C=CCN1C(=O)c2ccc(C(=O)N3CCC(C(=O)OCC)CC3)cc2C1=O | inactive | 
CCN(C(=O)COC(=O)CCOc1cccc(C)c1)c1c(N)n(Cc2ccccc2)c(=O)[nH]c1=O | inactive | 
CC(C)(C)c1ccc(S(=O)(=O)N2CCN(C(=O)c3ccc4c(c3)C(=O)N(Cc3ccncc3)C4=O)CC2)cc1 | inactive | 
